Values without a mark were called inactive.
How the values were obtained:
Settings in all cases: 60 µM; 5 days; temperature: 20 °C
Meloidogyne hapla J2 = assay: proportion of mobile M. hapla J2 relative to DMSO control (fraction of DMSO control); higher = more viable, less nematicidal, active = 0.7 or less
Method in brief: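 About 25 M. hapla J2 were placed in each well of a 96-well plate in distilled water, and compound was pinned in to a final 60 µM with 0.6% v/v DMSO. The sealed plates were shaken at 200 rpm at 20 °C for 5 days, after which 2 µL of 1 M NaOH went into each well. Mobility was then scored under the microscope and divided by the mean value from DMSO-only wells on the same plate. Each plate held eight such DMSO wells, and two biological replicates were averaged.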

[1] = tested on: Caenorhabditis elegans dauer (daf-2(e1370)); assay: proportion of mobile C. elegans dauer larvae relative to DMSO control (fraction of DMSO control); higher = more viable, less nematicidal, active = 0.63 or less; extreme values may be limits of the assay
Method in brief: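 The proportion of mobile worms, relative to DMSO wells, was scored by dissection microscope and averaged over two biological replicates. Worms were C. elegans dauers, about 20 per well in liquid NGM in 96-well plates, generated from synchronized larvae on MYOB plates with E. coli OP50 at 25 °C for 48 h. They were treated with compound pinned to 60 µM final (0.6% v/v DMSO) and kept in sealed plates shaken at 200 rpm for 5 days at 20 °C.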

Ditylenchus dipsaci = assay: proportion of mobile D. dipsaci (mixed stage) relative to DMSO control (fraction of DMSO control); higher = more viable, less nematicidal, active = 0.86 or less; extreme values may be limits of the assay
Method in brief: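 Ditylenchus dipsaci nematodes were cultured on pea plants in Gamborg B-5 agar, then extracted into water through a filter funnel, and roughly 20 worms in distilled water were placed in each well of a 96-well plate. Compound was pinned in to a final concentration of 60 µM (0.6% v/v DMSO), and the sealed plates were shaken at 200 rpm for 5 days at 20 °C. Mobile worms were counted under the microscope after 2 µL of 1 M NaOH was added. Mobility is given relative to DMSO controls as the mean of two biological replicates.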

| Structure (SMILES) | proportion of mobile M. hapla J2 (Meloidogyne hapla J2) | proportion of mobile C. elegans dauer larvae [1] | proportion of mobile D. dipsaci (Ditylenchus dipsaci) |
| --- | --- | --- | --- |
| Cc1ccc(-c2nnc(SCC(=O)Nc3cc(C)ccc3C)o2)cc1 | 0.982 | 1 | 1 |
| Cc1cc(OCc2nc(-c3ccncc3)no2)cc(C)c1Cl | 0.78 | 1 | 1 |
| COc1ccc(-c2nnc(SCC(=O)c3ccccc3)o2)cc1 | 0.767 | 1 | 1 |
| CCCC(=O)Nc1ccccc1-c1nc(-c2ccccn2)no1 | 0.965 | 1 | 1 |
| CSc1ccccc1-c1nc(-c2cccnc2)no1 | 1.07 | 0.684 | 1 |
| Cc1cc(C)cc(OCc2nc(-c3cc(C)nc4ccccc34)no2)c1 | 1.02 | 1 | 1 |
| Fc1ccc(-c2noc(-c3ccc(Br)cc3)n2)cc1 | 1.04 | 1 | 1 |
| COc1ccccc1-c1nc(-c2ccc(Cl)cc2)no1 | 0.934 | 1 | 1 |
| Clc1ccc(-c2noc(-c3ccccc3Br)n2)cc1 | 0.995 | 1 | 1 |
| COC(=O)c1ccc(CSc2nnc(-c3cccnc3)o2)cc1 | 1.03 | 1 | 1 |
| COc1ccc(-c2nnc(SCC(=O)Nc3ccc(Br)cc3C(C)C)o2)cc1 | 1 | 1 | 1 |
| Cc1cccc(OCc2nc(-c3ccc(Br)cc3)no2)c1 | 1.04 | 1 | 1 |
| Brc1ccc(CSc2nnc(-c3ccco3)o2)cc1 | 0.995 | 1 | 1 |
| O=C(CSc1nnc(-c2ccccc2Cl)o1)c1ccc2c(c1)CCCC2 | 0.914 | 1 | 1 |
| CC(C)(C)c1ccc(-c2nnc(SCc3cccc(C#N)c3)o2)cc1 | 1.05 | 1 | 1 |
| CC(C)Oc1ccc(-c2nc(-c3ccncc3)no2)cc1 | 1 | 0 (active) | 0.941 |
| C=C(C)COc1ccc(-c2nc(-c3cccnc3)no2)cc1 | 0.919 | 1 | 1 |

| Structure (SMILES) | proportion of mobile M. hapla J2 (Meloidogyne hapla J2) | proportion of mobile C. elegans dauer larvae [1] | proportion of mobile D. dipsaci (Ditylenchus dipsaci) |
| --- | --- | --- | --- |
| Cc1ccc(-c2nnc(SCc3ccccc3F)o2)cc1 | 0.636 (active) | 1 | 1 |
| Cc1ccccc1-c1nnc(SCc2ccccc2Cl)o1 | 0.863 | 1 | 1 |
| Cc1ccccc1-c1nc(-c2ccc3c(c2)OCO3)no1 | 0.848 | 1 | 0.933 |
| CCOc1ccccc1-c1nnc(SCC(=O)Nc2nc(C)cs2)o1 | 0.993 | 1 | 1 |
| CCOc1ccccc1-c1nnc(SCC(=O)NC(C)CC)o1 (configuration not stated) | 0.951 | 1 | 1 |
| c1ccc2c(OCc3nc(-c4ccncc4)no3)cccc2c1 | 0.979 | 1 | 1 |
| CCc1cccc(C)c1NC(=O)CSc1nnc(-c2ccccc2)o1 | 1.04 | 1 | 1 |
| COc1nc(-c2ccccc2)ccc1-c1noc(-c2ccccc2Cl)n1 | 0.989 | 1 | 1 |
| COc1ccc(-c2noc(-c3cc(C)ccc3C)n2)cc1 | 0.916 | 1 | 1 |
| O=C(CSc1nnc(-c2ccc(Br)cc2)o1)N1CCCCCC1 | 0.844 | 1 | 1 |
| Clc1ccccc1CSc1nnc(-c2ccncc2)o1 | 0.974 | 1 | 1 |
| COc1ccc(C(=O)CSc2nnc(-c3cccc4ccccc34)o2)cc1 | 0.929 | 1 | 1 |
| Cc1cccc(-c2noc(COc3ccc(C)c(C)c3)n2)c1 | 1.04 | 1 | 1 |
| COc1ccc(CSc2nnc(-c3ccc(Cl)cc3Cl)o2)cc1 | 1.01 | 1 | 1 |
| COc1ccccc1-c1noc(-c2ccccc2)n1 | 1.04 | 1 | 1 |
| Cc1ccccc1-c1nc(-c2cccc(NC(=O)c3cccs3)c2)no1 | 0.959 | 1 | 1 |
| Cc1ccc(-c2nc(-c3ccccc3Cl)no2)cc1 | 0.998 | 1 | 1 |
